Screening data as filed in PubChem BioAssay.
Shown are actives, neighbours in structure and some others; about 7.1% of the full set was active somewhere.
ATXN2 expr inh: inhibitors of ATXN2 expression; HEK-293 ATXN2-luciferase reporter, luminescence, 24 h; Potency, µM (highest dose often 57 µM), for inactives: top-dose activity change, negative = inhibition, actives largely listed as inhibitors; hit rate 0.72% among 360,000; further: potency means the concentration at half of the fitted maximal effect; on the % scale 0 is the no-effect control and ±100 the full control effect; nearly all actives have a fitted effect of over 55% in size
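ATXN2-luciferase reporter cells (luciferase flanked by upstream and downstream ATXN2 gene portions) were treated 24 h at 37 °C with compounds at up to 57 uM. SteadyGlo luminescence gave expression; GF-AFC fluorescence gave viability.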
ATXN viability: viability counter-screen for ATXN expression inhibitors; S2 cells (HEK-293 line with an ATXN2-luciferase reporter) viability, CellTiter-Fluor protease fluorescence, 24 h; Potency, µM (series often up to 56.7 µM), actives largely listed as cytotoxic; hit rate 0.49% among 400,000; AID 651635; further: potency means the concentration at half of the fitted maximal effect; nearly all actives have a fitted effect of over 40% in size
SW480 rerep: DNA re-replication induction in SW480 cells; hit rate 1.8% among 340,000; SW480 DNA re-replication, Hoechst DNA content imaging, 48 h; AID 624297; Potency, µM (titrated, usually from 46.1 µM), for the others: at the highest dose re-replication activation, usual class: activators; further: potency means the concentration at half of the fitted maximal effect; % of control where 0% means no effect; nearly all actives have a fitted effect of over 55% in size
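First, 250 cells per well were seeded. Next, compound or vehicle (23 nL) was pinned in, plates sat 48 hr at 37 C. Finally Hoechst was added for 40 min before fluorescence scanning.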
PINK1 expr mod: modulators of PINK1 expression. PINK1 immunofluorescence, high-content cytometry, 24 h. Potency, µM (series often up to 76.6 µM), for inactives: top-dose activation (PINK1 increase), most hits filed as activators. hit rate 0.2% among 410,000; active means well fitted activation curve with a large enough effect; inconclusive means small, poorly fitted or top-dose-only effect; cell line not stated here; further: potency means the concentration at half of the fitted maximal effect; % of control where 0% means no effect; nearly all actives have a fitted effect of over 65% in size
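Measures PINK1 amount and localization on or inside mitochondria by immunofluorescence. Stable cells get compounds at 5 concentrations for 24 hours before fixation and staining; CCCP controls included.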
IL-1B inflam inh: blocks inflammasome-driven IL-1 beta release. THP-1 LPS/ATP IL-1B secretion, AlphaLISA, 16 h; active compounds read low. hit rate 4.7% among 360,000. activity change, % at 57.5 µM; in the data active means activity change below about -50%; inconclusive means mostly about -30% to -49%; further: on the % scale 0 is the no-effect control and ±100 the full control effect
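THP-1 cells pretreated 1 hr with compounds (up to 57.5 uM final), then stimulated with LPS (250 ng/mL final) plus ATP (1.25 mM final); secreted IL-1B measured by AlphaLISA after 16 hr, decreased signal indicating inhibition.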
MCF10A rereplic: DNA re-replication induction in MCF 10a cells. MCF 10A DNA re-replication, Hoechst nuclear intensity, 48 h. Potency, µM (top dose mostly 46.1 µM), without a hit: at the highest dose activity, positive = re-replication, usual class: activators. hit rate 2.9% among 350,000; further: potency means the concentration at half of the fitted maximal effect; % of control where 0% means no effect; nearly all actives have a fitted effect of over 50% in size
Starred values were filed as active, the others as inactive; i = inactive; ? = inconclusive; . = no result shown; ! = not confirmed by another sample; [ ] = dose if it differs, or a comment. Unless noted, the call rests on the fitted dose curve; in most records, active means well fitted curve in the direction sought with a large enough effect; inconclusive means small, poorly fitted or top-dose-only effect, or another doubt; inactive means no such curve, though single readings can be large; an effect the other way counts as inactive or inconclusive.

SMILES	ATXN2 expr inh	ATXN viability	SW480 rerep	PINK1 expr mod	IL-1B inflam inh	MCF10A rereplic
O=Cc1ccccc1OCCCOc1cccc2cccnc12	.	i	96%	3%	-11	18µM*
O=C(CCn1cnc2ccccc21)N/N=C/C=C/c1ccccc1	2%	i	-5%	0%	-11	0%
CCCC(=O)N1N=C(c2ccccc2)CC1c1cn(C)c2ccccc12 (stereo unspecified)	17%	?	?	-2%	-56*	23µM*
CCCN(CCC)c1nc(N)nc(C#N)n1	.	.	.	0%	.	.
COc1ccc2nc(-c3ccccc3)cc(OC)c2c1	38%	i	2%	1%	-80*	?
COc1ccccc1CNc1ncnc2sc(C(=O)N3CCN(C)CC3)c(C)c12	.	i	.	-1%	.	.
CNC(=S)N1CCc2cc(OC)c(OC)cc2C1COc1ccc(F)cc1 (stereo unspecified)	-4%	i	-5%	5%	?	13%
Cc1ccc2c(c1)/C(=C/c1ccccc1)C(=O)N2	0%	i	?	0%	-82*	?
COC(=O)c1sc2nc(-c3ccccc3)c3c(c2c1N)CCCC3	-7%	i	?	-4%	-18	?
COc1ccccc1NC(=O)C1=C(C)Nc2nc(SCc3ccc(Cl)cc3)nn2C1c1ccccc1Cl (stereo unspecified)	14%	i	.	1%	.	.
COC(=O)CSc1nc(SC)nc2c1sc1nc(-c3ccco3)c3c(c12)CC(C)(C)OC3	2%	i	-2%	2%	27	1%
COc1ccc(NS(=O)(=O)c2cccc(C(=O)NN=Cc3ccc(OC)c(O)c3)c2)cc1	-6%	i	-3%	-1%	20	11%
c1ccc2c(-c3cncc4ccccc34)cncc2c1	22%	i	?	1%	-2	?
COc1cc(OC)c2c(-c3ccccc3)cc(=O)oc2c1C(CCN1CCCC(C)C1)c1ccc2c(c1)OCO2 (stereo unspecified)	?	10µM*	-4%	-1%	-12	13%
C=CCn1c(SCCN)nnc1-c1cccc(S(=O)(=O)N2CCOCC2)c1	-14%	i	6%	4%	17	2%
CC(=O)c1ccc(Nc2cc(C)nc3ccc(C)cc23)cc1	-29%	?	?	-2%	-104*	?
Cc1cc(C)nc(N/C=C(\C#N)C(=O)c2cccc(CSc3ccccc3)c2)n1	.	.	.	1%	.	.
COc1cc(Nc2c3ccccc3nc3ccccc23)cc(OC)c1OC	?	18µM*	23µM*	-3%	-95*	?
S=C1NC(c2cccs2)=CC(c2ccc(Br)cc2)N1 (stereo unspecified)	-24%	i	21µM*	6%	?	?
CCC(c1ccccc1)C(CC)c1cc(O)c(O)c(O)c1 (stereo unspecified)	?	?	?	13%	-78*	?
Cc1cc(C)cc(NC(=O)CN2CCc3cc4c(cc3C2C)OCCCO4)c1 (stereo unspecified)	-25%	i	-2%	2%	-12	18%
Cc1cc(S(=O)(=O)c2ccc([N+](=O)[O-])cn2)ccc1Br	?	.	2%	-4%	-106*	?
O=C(NCc1nnc(SCC(=O)N2CCCCCC2)o1)c1ccco1	-5%	i	-4%	0%	13	-4%
COc1cc(CNCc2ccccn2)ccc1OCc1ccc(Cl)cc1	15%	i	4%	6%	-57*	?
Cc1cccc(-n2ncc(C(=O)NCc3ccccn3)c2C2CCN(C(=O)OC(C)(C)C)CC2)c1	.	.	.	3%	.	.
SMILES	ATXN2 expr inh	ATXN viability	SW480 rerep	PINK1 expr mod	IL-1B inflam inh	MCF10A rereplic
C/C(=N\NC(=O)c1c(Cl)cnn1C)c1cccc(NC(=O)COc2ccccc2)c1	9%	i	4%	1%	-20	16µM*
COCCc1nn2c(=O)cc(COC(=O)C(c3ccccc3)c3ccccc3)nc2s1	-7%	i	.	3%	.	.
COc1cc(/C=C2\SC(=Nc3cccnc3)NC2=O)cc(OC)c1OC	14%	i	2%	8%	75	3.7µM*
O=C(CCl)Nc1cn(-c2ccccc2)nc1-c1ccc(F)cc1	?	?	?	-1%	-107*	?
Cc1ccc(Nc2nc(C)nc(N)c2S(=O)(=O)c2ccccc2)cc1	13%	i	.	-2%	.	.
COc1ccc(C(NC(C)=O)c2ccc3cccnc3c2O)cc1OC (stereo unspecified)	.	.	.	0%	.	.
CCc1ccc(NC(=O)CSc2nc3ccccc3c(=O)n2CCCN2CCC(C)CC2)cc1	-34%	i	9%	-4%	-100*	?
CCN(CC)CCNC(=O)c1ccc(NC(=O)C2CCN(c3ncnc4sc(C)c(C)c34)CC2)cc1	?	i	21µM*	-1%	-8	?
Cc1ccc(C2=Nc3ccccc3N(CC(=O)Nc3ccccc3F)C(=O)C2)cc1C	-11%	?	.	1%	.	.
COc1ccccc1Cn1c(=S)[nH]c2ccc(Br)cc2c1=O	0%	i	4%	11%	40	2%
CCCc1ccc(OC(=O)c2ccc(O)cc2Cl)cc1	68%	i	8%	?	-84*	?
CCCOc1ccc(-c2nc(C#N)c(NCCCn3ccnc3)o2)cc1	-7%	i	16%	10%[38.3 µM]	?	?
Oc1ccc2ccccc2c1CN1CCCC1	25%	i	-1%	0%	27	6%
COc1ccc(OC)c(-c2ccc(O)c(CN3CCc4c([nH]c5ccccc45)C3)c2)c1	.	?	.	0%	.	.
CC(C)(C)c1ccc(-c2csc(NNC3=NCCCCC3)n2)cc1	?	?	?	?	-61*	?
COC(=O)c1scc(-c2ccc(C)cc2)c1S(=O)(=O)N1CCN(c2cccc(Cl)c2)CC1	-7%	i	.	1%	.	.
COc1ccccc1Nc1nn2c(=O)c3ccc(C(=O)N4CCCC(C)C4)cc3nc2s1 (stereo unspecified)	?	32µM*!	-5%	4%	-4	?
CCn1c(-c2ccccc2F)nc2cc(NC(C)=O)cc(C(=O)N(C)Cc3c(C)nc4ccccn34)c21	.	i	.	0%	.	.
CC(=O)c1sc(NC(=O)CCS(=O)(=O)c2ccccc2)nc1C	?	?	4.6µM*	-1%	-23	2.9µM*
O=C1N/C(=C/c2ccc(N3CCOCC3)o2)C(=O)N1c1ccccc1	?	?	8.2µM*	?	-104*	3.7µM*
Cc1ccc(C)c(Nc2ncnc3onc(C)c23)c1	-8%	i	.	-1%	.	.
